Laboratory results taken from PubChem BioAssay (EPA / NIEHS).
Records with an inconclusive call do not appear. Activity calls are given as the source filed them. Rule for the calls: active = hit-call score of the fitted dose curve at least 0.9, where 1 is the maximum; inconclusive = response in the unintended direction; inactive = score below 0.9.

Test: Tanguay_ZF_120hpf_YSE_legacy: (Legacy) Oregon State University Tanguay Lab 120 Hour Post-fertilization zebrafish Assay for Yolk Sac Edema (AID 2283634);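 for AC50: actives raise the incidence of yolk sac edema above the DMSO baseline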
Procedure, shortened: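 Tropical 5D wild-type embryos, dechorionated with pronase at 4 hpf, were exposed singly from 6 hpf to 120 hpf under static, sealed, dark conditions at 28C with 0.64% DMSO final. Yolk sac edema was scored present/absent by brightfield microscopy.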

Structure (SMILES)	outcome	AC50
CCOP(=S)(OCC)Oc1ccc2c(C)c(Cl)c(=O)oc2c1	inactive	–
CCc1cccc(C)c1N(C(=O)CCl)C(C)COC (centres undefined)	inactive	–
COP(=O)(OC)C(O)C(Cl)(Cl)Cl (centres undefined)	–	56.1 µM (active)
CC(C)N(C(=O)SCC(Cl)=C(Cl)Cl)C(C)C	inactive	–
CCC(=O)Nc1ccc(Cl)c(Cl)c1	inactive	–
COc1cccc(C(=O)NN(C(=O)c2cc(C)cc(C)c2)C(C)(C)C)c1C	inactive	–
C[Si](Cn1cncn1)(c1ccc(F)cc1)c1ccc(F)cc1	–	40.9 µM (active)
O=c1ccc(=O)[nH][nH]1	–	25.4 µM (active)
CCCSP(=O)(OCC)Oc1ccc(Br)cc1Cl (centres undefined)	inactive	–
CC1(C(=O)Nc2ccc(O)c(Cl)c2Cl)CCCCC1	inactive	–
CC[C@H](C)[C@H]1O[C@]2(C=C[C@@H]1C)C[C@@H]1C[C@@H](C/C=C(\C)[C@@H](O[C@H]3C[C@H](OC)[C@@H](O[C@H]4C[C@H](OC)[C@@H](NC)[C@H](C)O4)[C@H](C)O3)[C@@H](C)/C=C/C=C3\CO[C@@H]4[C@H](O)C(C)=C[C@@H](C(=O)O1)[C@]34O)O2	–	0.247 µM (active)

Test: Tanguay_ZF_120hpf_AXIS_legacy: (Legacy) Oregon State University Tanguay Lab 120 Hour Post-fertilization zebrafish Assay for Body Axis Malformation (AID 2283635);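 for AC50: potency for an increased fraction of larvae scored with body axis malformation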
Procedure, shortened: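 Tropical 5D wild-type zebrafish embryos, dechorionated with pronase at 4 hpf, were placed singly in wells at 6 hpf and exposed statically to test chemical (0.64% DMSO final) at 28C until 120 hpf, then scored by brightfield for body axis defects.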

Structure (SMILES)	AC50	outcome
CCOP(=O)(NC(C)C)Oc1ccc(SC)c(C)c1 (centres undefined)	22.1 µM (active)	–
COc1cc(OC)nc(Sc2cccc(Cl)c2C(=O)O)n1	–	inactive
CCOP(=S)(OCC)Oc1ccc2c(C)c(Cl)c(=O)oc2c1	–	inactive
CC(=NC#N)N(C)Cc1ccc(Cl)nc1	–	inactive
CN(C)NC(=O)CCC(=O)O	–	inactive
FC(F)C(F)(F)OCC(Cn1cncn1)c1ccc(Cl)cc1Cl (centres undefined)	15.7 µM (active)	–
CCc1cccc(C)c1N(C(=O)CCl)C(C)COC (centres undefined)	–	inactive
COP(=O)(OC)C(O)C(Cl)(Cl)Cl (centres undefined)	–	inactive
CC(C)=CC1C(C(=O)OCN2C(=O)C3=C(CCCC3)C2=O)C1(C)C (centres undefined)	–	inactive
CC(C)N(C(=O)SCC(Cl)=C(Cl)Cl)C(C)C	–	inactive
CCCCOC(=O)c1ccccc1C(=O)O	–	inactive
CCC(=O)Nc1ccc(Cl)c(Cl)c1	–	inactive
COc1cccc(C(=O)NN(C(=O)c2cc(C)cc(C)c2)C(C)(C)C)c1C	–	inactive
S=C1NCCN1	–	inactive
CCCCSP(=O)(SCCCC)SCCCC	–	inactive
CCOP(=S)(OCC)SCCSCC	–	inactive
CCOC(=O)CC(SP(=O)(OC)OC)C(=O)OCC (centres undefined)	16.5 µM (active)	–

Structure (SMILES)	AC50	outcome
CON=C(C(=O)OC)c1ccccc1CON=C(C)c1cccc(C(F)(F)F)c1	–	inactive
CCOP(=S)(OCC)Oc1ccc([N+](=O)[O-])cc1	–	inactive
Cc1cc(C2CC2)nc(Nc2ccccc2)n1	–	inactive
C[Si](Cn1cncn1)(c1ccc(F)cc1)c1ccc(F)cc1	10.3 µM (active)	–
CCC(CC)Nc1c([N+](=O)[O-])cc(C)c(C)c1[N+](=O)[O-]	–	inactive
O=c1ccc(=O)[nH][nH]1	51.7 µM (active)	–
CCCSP(=O)(OCC)Oc1ccc(Br)cc1Cl (centres undefined)	–	inactive
CC1(C(=O)Nc2ccc(O)c(Cl)c2Cl)CCCCC1	–	inactive
CNC(=O)ON=C(SC)C(=O)N(C)C	–	inactive
Nc1nc(N)nc(NC2CC2)n1	–	inactive
CSC1=N[C@@](C)(c2ccccc2)C(=O)N1Nc1ccccc1	–	inactive
CC[C@H](C)[C@H]1O[C@]2(C=C[C@@H]1C)C[C@@H]1C[C@@H](C/C=C(\C)[C@@H](O[C@H]3C[C@H](OC)[C@@H](O[C@H]4C[C@H](OC)[C@@H](NC)[C@H](C)O4)[C@H](C)O3)[C@@H](C)/C=C/C=C3\CO[C@@H]4[C@H](O)C(C)=C[C@@H](C(=O)O1)[C@]34O)O2	–	inactive
N#CSCSC#N	–	inactive
COP(=O)(NC(C)=O)SC (centres undefined)	–	inactive
CCCOCC(=Nc1ccc(Cl)cc1C(F)(F)F)n1ccnc1	–	inactive
C#CC(C)(C)NC(=O)c1cc(Cl)cc(Cl)c1	–	inactive
